Results filed as inconclusive are left out. Calls of active or inactive are those of the source. Unless noted, calls follow the shape of the dose curve; as a rule, active = well fitted curve in the direction sought with a large enough effect in the repeat runs; inconclusive = weak or mixed curves; inactive = no such curve, though single readings can be large; an effect the other way counts as inactive or inconclusive.
Key:
[1] = qHTS assay to identify small molecule antagonists of the progesterone receptor (PR) signaling pathway - cell viability counter screen (AID 1346798); settings: PR-UAS-bla HEK293T viability, CellTiter-Glo luminescence, 16 h; series mostly up to 92.4 µM; also: nearly all actives have a fitted effect of over 50% in size; also: potency is read from the fitted curve at half-maximal effect
In short: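 ATP content as viability readout: CellTiter-Glo luminescence, 30 min room temperature, in PR-UAS-bla HEK293T cells after 16 hr compound/R5020 treatment at 37C and 5% CO2.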

[2] = qHTS assay to identify small molecule agonists of the progesterone receptor (PR) signaling pathway - cell viability counter screen (AID 1346799; calls by dose curve; also: nearly all actives have a fitted effect of over 45% in size; also: potency is read from the fitted curve at half-maximal effect); settings: PR-UAS-bla HEK293T viability, CellTiter-Glo luminescence, 16 h; series mostly up to 92.4 µM
In short: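 Cytotoxicity in PR-bla HEK293T cells: 16 h compound, 37C; CellTiter-Glo added post-FRET read; luminescence after 30 min RT.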

[3] = qHTS assay to identify small molecule antagonists of the TGF-beta/Smad signaling pathway - cell viability counter screen (AID 1346824); settings: SBE-bla HEK293T viability, CellTiter-Glo luminescence; series mostly up to 76.8 µM; also: nearly all actives have a fitted effect of over 50% in size
In short: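 SBE-bla HEK 293T cells, incubated overnight, then compound plus 0.25 ng/mL TGF-beta1 (stock added) for 5 hr at 37 C. Viability was read in the same wells by CellTiter-Glo luminescence after 30 min at room temperature.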

[4] = qHTS assay to identify small molecule agonists of the TGF-beta/Smad signaling pathway - cell viability counter screen (AID 1346829); settings: SBE-bla HEK293T viability, CellTiter-Glo luminescence, 5 h; series mostly up to 76.8 µM; also: top concentration of the series differs between compounds; nearly all actives have a fitted effect of over 45% in size
In short: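 Same-well cytotoxicity: CellTiter-Glo added after the 2 hr room-temperature beta-lactamase substrate step, luminescence measured 30 min later; cells had 5 hr of compound at 37 C.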

[5] = qHTS assay to identify small molecule agonists of the TGF-beta/Smad signaling pathway (AID 1346859; active = well fitted activation curve with a large enough effect in the signal ratio in the repeat runs, not every such curve was filed as active; the % refers to the signal ratio); settings: SBE-bla HEK293T, TGF-beta/Smad beta-lactamase reporter, 5 h; series mostly up to 76.8 µM
In short: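 Stable Smad binding element-beta-lactamase HEK 293T cells; 5 hr compound exposure at 37 C under 5% CO2; 2 hr room-temperature substrate step; fluorescence excited at 405 nm, collected at 460 nm and 530 nm.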

[6] = target: Thyrotropin-releasing hormone receptor (Homo sapiens) (UniProt P34981); assay: qHTS assay to identify small molecule antagonists of the thyrotropin-releasing hormone receptor (TRHR) signaling pathway (AID 1346877; active = well fitted inhibition curve with a large enough effect in the repeat runs, not every such curve was filed as active); settings: TRHR-HEK293, TRH-induced calcium fluorescence, antagonist mode; series mostly up to 51.3 µM
Sequence of Thyrotropin-releasing hormone receptor (Homo sapiens) (P34981 whole entry, looked up): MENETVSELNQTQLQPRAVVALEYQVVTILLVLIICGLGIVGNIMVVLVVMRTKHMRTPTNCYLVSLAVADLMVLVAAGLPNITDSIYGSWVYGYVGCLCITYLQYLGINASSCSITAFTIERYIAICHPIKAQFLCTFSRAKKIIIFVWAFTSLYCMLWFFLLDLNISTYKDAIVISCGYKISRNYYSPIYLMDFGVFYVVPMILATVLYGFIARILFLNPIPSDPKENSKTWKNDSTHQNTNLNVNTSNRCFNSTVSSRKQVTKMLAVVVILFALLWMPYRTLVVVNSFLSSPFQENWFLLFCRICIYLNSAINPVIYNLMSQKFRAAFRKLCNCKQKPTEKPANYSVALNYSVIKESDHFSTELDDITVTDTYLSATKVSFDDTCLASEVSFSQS
In short: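 Cells (TRHR-HEK293) are plated and kept 18 h at 37 °C/5% CO2. A calcium-sensitive dye is added for 2 h, compound follows for 5 min at room temperature, and TRH is then given at 1 nM final.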

[7] = target: Thyrotropin-releasing hormone receptor (Homo sapiens) (UniProt P34981); assay: qHTS assay to identify small molecule agonists of the thyrotropin-releasing hormone receptor (TRHR) signaling pathway (AID 1346891; calls by dose curve;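 also: HEK293 cells expressing TRHR with calcium dye readout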); settings: TRHR-HEK293 calcium fluorescence, agonist mode; series mostly up to 57.6 µM
In short: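 In 1536-format, 1500 TRHR-Hek293 cells per well grew 18 h, took up calcium dye for 2 h at 37 °C, received compound, and were read kinetically; 15-point titrations, triplicates.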

[8] = Human pregnane X receptor (PXR) small molecule agonists, qHTS cell viability counter screen (AID 1346977); settings: PXR-Luc HepG2 viability, CellTiter-Fluor, 24 h; series mostly up to 92.4 µM; also: nearly all actives have a fitted effect of over 50% in size
In short: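 Readout is CellTiter-Fluor fluorescence from PXR-Luc HepG2 cells. Plated cells rested 5hr, then were treated with compounds for 24hr at 37C and 5% CO2, with reagent present during the last hour.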

[9] = Caspase-3/7 induction in HepG2 cells by small molecules, qHTS assay (AID 1346978); settings: HepG2 caspase-3/7 activation, Caspase-Glo luminescence, 17 h; series mostly up to 92.4 µM; also: nearly all actives have a fitted effect of over 15% in size
In short: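 Wild-type HepG2 cells, 2,000/well, settled 5 hr at 37 C and 5% CO2, then compound-treated for 17 hr; caspase-3/7 activity read by luminescent Caspase-Glo 3/7 after 30 min at room temperature.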

[10] = Caspase-3/7 induction in CHO-K1 cells by small molecules, qHTS cell viability counter screen (AID 1346979); settings: CellTiter-Fluor fluorescence, 17 h; series mostly up to 92.4 µM; also: nearly all actives have a fitted effect of over 35% in size
In short: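 To flag cytotoxic compounds, treated CHO-K1 wild-type cells were given CellTiter-Fluor at 16hr and read fluorescently after 1hr at 37C; the caspase-3/7 luminescence was measured in these same wells.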

Measured: Potency

CCCc1ccccc1
inactive: all assays above

Nc1cnn([C@@H]2O[C@H](CO)[C@@H](O)[C@H]2O)c(=O)n1
not listed: [10]
inactive: all other assays above

C=C(C)C(=O)OCCN(C)C
inactive: all assays above

CCCCCCCCCCCCCCC1CO1 (stereo not given)
inactive: all assays above

C=CC(C)(CCC=C(C)C)OC(=O)c1ccccc1 (stereo not given)
inactive: all assays above

O=[N+]([O-])c1cccc(Cl)c1Cl
inactive: all assays above

CCN(CC)CCOC(=O)C1(c2ccccc2)CCCC1
inactive: all assays above

CCCCCCCCCCCCCCCC(=O)OC/C=C(C)/C=C/C=C(C)/C=C/C1=C(C)CCCC1(C)C
inactive: all assays above

O=C1CCCCCO1
not listed: [8]
inactive: all other assays above

CCCCCCOC(=O)CCC
inactive: all assays above

NCCCOCCOCCOCCCN
active: [1] 9.69 µM | [2] 8.63 µM
not listed: [10]
inactive: all other assays above

CC[C@H](C)[C@H](N)C(=O)O
inactive: all assays above

CC1(C)[C@H]2CC[C@]1(C)[C@H](O)C2
inactive: all assays above

CCCCOc1cc(C(=O)OCCN(CC)CC)ccc1N
inactive: all assays above

CC(C)(Oc1ccc(Cl)cc1)C(=O)OCCCOC(=O)C(C)(C)Oc1ccc(Cl)cc1
inactive: all assays above

C1=Cc2ccccc2C1
inactive: all assays above

NCCCN(CCO)CCO
inactive: all assays above

O=C(/C=C/c1ccc(O)c(O)c1)O[C@@H]1C[C@](O)(C(=O)O)C[C@@H](O)[C@H]1O
not listed: [8] | [10]
inactive: all other assays above

N#CCCNCCC#N
inactive: all assays above

CC(C)CCCCCCOC(=O)c1ccc(C(=O)OCCCCCCC(C)C)c(C(=O)OCCCCCCC(C)C)c1
inactive: all assays above

CNS(=O)(=O)Cc1ccc2[nH]cc(CCN(C)C)c2c1
inactive: all assays above

C[Si](C)O[Si](C)(C)O[Si](C)(C)O[Si](C)C
inactive: all assays above

Cc1ncsc1CCO
inactive: all assays above
